Source: PubChem (several laboratories)
Only a selection was taken, and hits are over-represented in it overall.
Anthrax LF prot: blocks Bacillus anthracis lethal factor protease; P15917; multiplex microsphere protease cleavage assay, LF; inhibition, % at 10 µM; actives 0.12% (n = 360,000); AID 588501
Target sequence (P15917 whole entry, looked up): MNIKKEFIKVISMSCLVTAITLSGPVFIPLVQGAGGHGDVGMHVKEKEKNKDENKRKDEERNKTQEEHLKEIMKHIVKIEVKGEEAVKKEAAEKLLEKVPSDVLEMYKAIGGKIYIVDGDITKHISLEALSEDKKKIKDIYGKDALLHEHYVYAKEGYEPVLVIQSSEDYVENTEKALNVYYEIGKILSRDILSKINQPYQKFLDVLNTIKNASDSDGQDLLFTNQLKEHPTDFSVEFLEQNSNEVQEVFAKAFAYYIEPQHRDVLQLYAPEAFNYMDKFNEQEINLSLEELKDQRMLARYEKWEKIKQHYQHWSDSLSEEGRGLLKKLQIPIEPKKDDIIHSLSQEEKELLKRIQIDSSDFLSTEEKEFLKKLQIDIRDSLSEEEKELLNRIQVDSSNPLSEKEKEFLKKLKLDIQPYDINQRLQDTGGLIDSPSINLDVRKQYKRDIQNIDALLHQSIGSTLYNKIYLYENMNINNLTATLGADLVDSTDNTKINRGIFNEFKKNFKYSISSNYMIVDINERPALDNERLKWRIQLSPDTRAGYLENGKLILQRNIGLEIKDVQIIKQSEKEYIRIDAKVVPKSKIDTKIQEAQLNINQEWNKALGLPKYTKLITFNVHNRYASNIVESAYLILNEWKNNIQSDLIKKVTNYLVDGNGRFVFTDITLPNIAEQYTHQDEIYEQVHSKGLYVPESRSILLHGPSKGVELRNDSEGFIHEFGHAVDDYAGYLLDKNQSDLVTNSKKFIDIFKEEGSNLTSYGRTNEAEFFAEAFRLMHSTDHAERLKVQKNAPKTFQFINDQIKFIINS
Autofluor counter: counter-screen for toxin protease inhibitors: compound fluorescence. compound autofluorescence counterscreen, microsphere flow cytometry; hits give high values. fluorescence intensity (concentration not given with the values). actives 3.1% (n = 360,000); in the data active = fluorescence intensity above about 16000; inconclusive = no clear call, values can overlap the other calls
BoNT-A LC inh2: inhibitors of Botulinum neurotoxin A light chain protease; multiplex microsphere protease substrate cleavage, flow cytometry; inhibition, % at 10 µM; actives 0.17% (n = 360,000); AID 588499
BoNT F protease: BoNT F light chain protease inhibition; Multiplex microsphere protease cleavage assay, flow cytometry; AID 588497; actives 0.22% (n = 360,000); inhibition, % at 10 µM; in the data active = inhibition above about 35%, passing the limit was not always enough; inconclusive = no clear call, values can overlap the other calls
TcdB GH inh: blocks C. difficile toxin B glycohydrolase activity | P18177 | TcdB glycohydrolase enzymatic assay, plate reader | inhibition, % at 9.99 µM | actives 0.24% (n = 350,000) | AID 652162; in the data active = inhibition above about 10%
Hits are given with their value; n = inactive; u = inconclusive; x = not tested or not shown. Rule as the data show it, unless noted: active = inhibition above about 30%; inconclusive = no clear call, values can overlap the other calls; inactive = below that.

SMILES | Anthrax LF prot | Autofluor counter | BoNT-A LC inh2 | BoNT F protease | TcdB GH inh
O=S(=O)(N/N=C/c1ccc2c(c1)OCCO2)c1ccccc1 | n | 22257 | n | n | x
CCN(C(=O)c1cccnc1)c1ccccc1 | n | n | n | n | x
Cc1ccc(S(=O)(=O)CCC(=O)OCC(=O)N2CCN(S(=O)(=O)c3ccc(Cl)cc3)CC2)cc1 | n | n | n | n | n
COCC(=O)NC[C@H]1[C@@H](c2ccccc2)[C@@H](CO)N1C(=O)c1ccccc1 | x | x | x | x | n
c1ccc(-c2nnc(SCc3nc4ccccc4[nH]3)n2Cc2ccco2)cc1 | n | 22637 | u | n | x
CC(C)Oc1ccc(C(CC(=O)NCc2ccco2)c2ccccc2)cc1 (stereo unspecified) | n | 16645 | n | n | n
O=C(c1ccc(-c2ccc(Cl)cc2)o1)N1CCN(c2ccc([N+](=O)[O-])cc2Cl)CC1 | n | 21861 | n | n | n
O=[N+]([O-])c1ccc(Cl)c(/C=N/NC(=S)Nc2ccccc2)c1 | n | 16957 | u | n | x
COCCCNC(=S)NNC(=O)c1ccc2c(c1)OCO2 | n | n | n | n | n
COc1cc2ccccc2nn1 | n | n | n | n | n
CCN1CCN(C(=O)c2ccc3c(c2)N(Cc2ccc(C)cc2)CCS3)CC1 | n | n | n | n | n
O=C(COC(=O)Cc1ccccc1)Nc1ncc(Cl)cc1Cl | n | n | n | n | x
C[C@@H]1CCCCO[C@@H](CN(C)Cc2ccc(Cl)c(Cl)c2)[C@H](C)CN([C@@H](C)CO)C(=O)c2cc(NS(=O)(=O)c3cn(C)cn3)ccc2O1 | x | x | x | x | n
Cc1ccc(S(=O)(=O)NCC(=O)OCC(=O)N2CC(=O)Nc3ccccc32)cc1 | n | n | n | n | n
CCCC(=O)Nc1sc2c(c1C(=O)Nc1ccccn1)CCCC2 | n | n | n | n | 12
Fc1ccc(CNc2ccc(CNc3ncn[nH]3)cc2)cc1 | n | 21380 | n | n | x
C[C@H](CO)N1C[C@H](C)[C@@H](CN(C)CC2CCCCC2)Oc2ccc(NC(=O)Cc3ccccc3)cc2CC1=O | x | x | x | x | n
C=CCNC(=O)c1oc2ccc(S(=O)(=O)N(CC)CC)cc2c1C | n | 24786 | n | n | x
COc1ccc(-c2nnn(CCC(=O)O)n2)cc1 | n | n | n | n | x
O=C(Cc1ccccn1)N[C@H]1CC[C@H](CCn2cc(-c3cccnc3)nn2)O[C@H]1CO | x | x | x | x | n
COCC#Cc1cnc2c(c1)C(=O)N([C@@H](C)CO)C[C@@H](C)[C@H](CN(C)C(C)=O)O2 | x | x | x | x | n
CCCc1cn(CC[C@H]2CC[C@@H](NS(=O)(=O)c3ccc(-c4ccccc4)cc3)[C@H](CO)O2)nn1 | x | x | x | x | n
Cc1cnc(NC(=O)CSc2nnc(Cc3ccccc3)o2)s1 | n | n | u | n | n
CCSc1nnc(NC(=O)C2CCCCC2C(=O)O)s1 (stereo unspecified) | n | n | n | n | x
COc1ccc(S(=O)(=O)N[C@H]2CC[C@H](CCn3cc(-c4ccccc4F)nn3)O[C@H]2CO)cc1 | x | x | x | x | n
SMILES | Anthrax LF prot | Autofluor counter | BoNT-A LC inh2 | BoNT F protease | TcdB GH inh
Cc1ccccc1NS(=O)(=O)c1ccc(OCC(=O)N2CCCCC2)cc1 | n | n | n | n | 11
O=C(CCNS(=O)(=O)c1cccc2nsnc12)N1CC(=O)N(CCc2ccccc2)C(=O)C1 | n | 21566 | u | n | x
CNC[C@@H]1OCCCC[C@@H](C)Oc2ccc(NS(=O)(=O)c3cn(C)cn3)cc2C(=O)N([C@H](C)CO)C[C@@H]1C | x | x | x | x | n
O=C(O)c1ccc(-c2nnc(-c3ccccc3)o2)cc1 | n | n | n | n | 13
CN(C)C(=O)CSc1nc(-c2ccccc2)c(-c2ccccc2)o1 | n | n | n | n | n
O=C(CSc1ccc2nnc(-c3cccc(F)c3)n2n1)NCC1CCCO1 (stereo unspecified) | n | 22186 | n | n | x
Cc1ccc(Sc2ccc([N+](=O)[O-])cc2[N+](=O)[O-])nc1 | n | n | n | n | x
Cc1ccc(C(=O)Nc2cnc3ccccn3c2=O)cc1 | n | 24404 | n | n | x
Cc1nc(-c2cccnc2)sc1C(=O)Nc1ccc(C(F)(F)F)cc1 | n | 22745 | u | n | x
COc1ccc(/C=N/N2CCN(c3ccccc3OC)CC2)cc1Br | n | n | n | u | n
CCCC#Cc1cnc2c(c1)C(=O)N([C@H](C)CO)C[C@@H](C)[C@H](CN(C)C)O2 | x | x | x | x | n
Cc1cc(C(=O)NC(=S)Nc2cccc(NC(=O)C(C)C)c2)ccc1[N+](=O)[O-] | n | n | n | n | n
O=C(c1ccco1)N1CCN(c2nc(C(F)(F)F)nc3c2nnn3Cc2ccccc2)CC1 | n | 24937 | n | n | x
CC(C)[C@H](NC(=O)Nc1ccc2c(c1)OCCO2)C(=O)O | n | 20779 | n | n | n
O=C(Nc1ncc(Cc2ccccc2)s1)c1cccs1 | n | n | n | n | x
Cc1csc(NC(=O)CSc2nnc3ncccn23)n1 | n | 22164 | n | n | x
O=C(NC1CCCC1)[C@H]1[C@H](CO)[C@H]2Cn3c(ccc(-c4ccncc4)c3=O)[C@H]2N1CC1CC1 | x | x | x | x | n
Cc1cc(C(F)F)n2nc(C(=O)Nc3cccnc3Cl)nc2n1 | n | n | n | n | x
O=C(c1ccc(Br)cc1)N1CCCC(c2nc(-c3cccs3)no2)C1 (stereo unspecified) | n | n | n | n | n
N#Cc1c(NC(=O)CSc2ncn[nH]2)sc2c1CCCC2 | n | n | n | n | x
CS(=O)(=O)c1ccc(C(=O)NC2CCOC2=O)cc1 (stereo unspecified) | n | 21657 | u | n | x
CN1CCN(Cc2c(O)ccc3c(-c4ccccc4)cc(=O)oc23)CC1 | n | 23428 | u | n | x
CC(C)(C)OC(=O)NC(CCCCNC=O)C(=O)O (stereo unspecified) | n | 23419 | n | n | x
CCc1ccc(NC(=O)c2cc(-c3ccco3)on2)cc1 | n | 24283 | n | n | x
Cn1nc(-c2ccc(C(=O)N3CCN(CCO)CC3)cc2)c2ccccc2c1=O | n | 21691 | u | n | x
SMILES | Anthrax LF prot | Autofluor counter | BoNT-A LC inh2 | BoNT F protease | TcdB GH inh
CCCCCc1ccc(CC(=O)O)cc1 | n | 25330 | u | n | x
CCCC(=O)Nc1ccc2c(c1)C(=O)N(C)C[C@@H](OC)[C@@H](C)CN(Cc1ccc(-c3ccccn3)cc1)[C@H](C)CO2 | x | x | x | x | n
COc1ccc(Oc2nc3ccccc3nc2C(F)(F)F)cc1 | n | 23577 | n | n | x
Cc1cc(C(F)(F)F)c(C#N)c(SCC(=O)NC(C)(C)C)n1 | n | 25162 | n | n | x
COc1ccc2cc3c(nc2c1)OCC3 | n | n | n | n | 11
C[C@@H]1CCCCO[C@H](CN(C)S(=O)(=O)c2ccc(F)cc2)[C@@H](C)CN([C@@H](C)CO)C(=O)c2cc(NC(=O)CCCN(C)C)ccc2O1 | x | x | x | x | n
CCCOC(=O)Nc1ccc(N2CCCCC2)cc1 | n | 22287 | n | n | x
Cc1ccc(NNC(=O)c2cc(C)on2)c(C)c1 | n | n | n | n | n
O=C(NCc1ccc2c(c1)OCO2)c1ccc(Cl)c(S(=O)(=O)N2CCOCC2)c1 | n | 23645 | n | n | n
Cn1sc(NC(=O)c2cccc(Cl)c2)nc1=O | n | 22807 | n | n | x
